Screens deposited in PubChem BioAssay by several laboratories.
Compounds with a hit are over-represented: about 3.3% of the library has one in this group of screens.
MazF activator: activators of E. coli MazEF toxin-antitoxin RNase, primary screen, biochemical, fluorescence, uHTS | FAM/BHQ RNA-DNA oligo cleavage fluorescence, 5 h | activation, % at 20 µM | 0.32% of 350,000 active | AID 504720, 2011; in the data active means activation above about 50%
Target sequence (P0AE70 whole entry, looked up): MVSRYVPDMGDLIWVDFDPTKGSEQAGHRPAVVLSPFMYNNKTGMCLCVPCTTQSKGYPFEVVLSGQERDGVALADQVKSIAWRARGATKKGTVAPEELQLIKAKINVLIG
PriA SSB inh: inhibitors of Klebsiella pneumoniae PriA binding to SSB C-terminal tail, primary screen, biochemical, AlphaScreen; inhibition, % at 33 µM; AlphaScreen SSBct-PriA binding, biotinylated peptide; 0.6% of 430,000 active; AID 1272365, 2023; PriA–SSB C-terminal tail interaction (Klebsiella pneumoniae); in the data active means inhibition mostly above about 37%, no sharp cut-off; inactive means mostly below about 20%;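 further: plate controls were negative control peptide for no effect and reference peptide for full effect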
Anthrax LF inh2: Bacillus anthracis LF protease inhibitors, primary screen, biochemical, multiplex microsphere, MLPCN library | 0.12% of 360,000 active | multiplex microsphere protease cleavage assay | inhibition, % at 10 µM | AID 588501, 2011 | Lethal factor (Bacillus anthracis), P15917; further: plate controls were buffer without enzyme for full effect and enzyme alone for no effect
Autofluor counter: flagged as autofluorescent in microsphere protease counterscreen. fluorescence intensity (test concentration not listed). compound autofluorescence counterscreen, microsphere flow cytometry; hits give high values. 3.1% of 360,000 active; in the data active means fluorescence intensity above about 16000; inconclusive means no clear call, values can overlap the other calls
BoNT F protease: BoNT/F light chain protease inhibitors, primary screen, biochemical, flow cytometry, MLPCN library. inhibition, % at 10 µM. 0.22% of 360,000 active. Multiplex microsphere protease cleavage assay; in the data active means inhibition above about 35%, passing the limit was not always enough; inconclusive means no clear call, values can overlap the other calls; further: plate controls were buffer without enzyme for full effect and enzyme alone for no effect
BoNT A protease: BoNT/A light chain protease inhibitors, primary screen, biochemical, flow cytometry, MLPCN library. Botulinum neurotoxin type A light chain protease (Clostridium botulinum A str. ATCC 3502). multiplex microsphere protease substrate cleavage. inhibition, % at 10 µM. 0.17% of 360,000 active. AID 588499, 2011; further: plate controls were buffer without enzyme for full effect and enzyme alone for no effect
Starred values were filed as active, the others as inactive; i = inactive; ? = inconclusive; / = no result given; ! = not active in a repeat. Unless noted, no stated cut-off is given here; in the data, active means inhibition above about 30%; inconclusive means no clear call, values can overlap the other calls; inactive means below that.

SMILES	MazF activator	PriA SSB inh	Anthrax LF inh2	Autofluor counter	BoNT F protease	BoNT A protease
CCN1C(=O)[C@@H]2[C@@H](c3ccc(SC4CCCCC4)cc3)N3CCCC[C@@]3(C(=O)OC)[C@@H]2C1=O	-173.8	12.4	6.8	16473*	27.2	-1.5
CN(C)S(=O)(=O)c1ccc(C(=O)Nc2cnn(C[C@H]3COc4ccccc4O3)c2)cc1	/	-10.0	/	/	/	/
O=[N+]([O-])c1cccc(NN=Cc2ccc(N3CCOCC3)cc2)c1	/	52.3*	/	/	/	/
CC(C)(C)Cc1nnc(C2CCCN(C(=O)C3CCCC3)C2)o1 (configuration not stated)	/	-7.0	/	/	/	/
COc1ccc(OC)c(NC(=O)CSc2nnc3n(N)c(=O)c(C(C)(C)C)nn23)c1	/	8.0	/	/	/	/
C=CC(C)N1C(=O)S/C(=C\c2ccc(N3CCOCC3)cc2C)C1=O (configuration not stated)	43.2	-36.1	-0.4	2814	2.1	0.9
CCS(=O)(=O)c1nc2ccccc2n1CC(=O)N1CCCCC1	8.5	2.2	-3.8	4692	-4.6	1.0
Cc1ccc(CCN2CC(C(=O)N3CCN(c4ccc(F)cc4)CC3)CC2=O)cc1 (configuration not stated)	-0.8	0.1	-0.3	20552*	0.7	0.5
CCN(CC)CCN(C(=O)c1ccc2c(c1)CCCC2)c1nc2ccc(OC)cc2s1	0.3	46.0*!	-3.8	4433	7.8	-1.0
c1ccc(-c2nc(N3CCCC3)c3ccccc3n2)nc1	/	54.2	/	/	/	/
Cc1ccc(-n2ncc(C(=O)N3CCc4ccccc4C3)c2NC(=O)c2ccco2)cc1C	0.3	-3.1	-2.3	23443*	0.8	0.8
O=C(Nc1ccc2c(c1)OCO2)c1cc(-c2ccncc2)nc2ccccc12	6.1	9.4	-10.8	3338	-32.2	2.2
Oc1ccccc1/C=N/Nc1nccnc1Cl	0.3	/	-1.8	9470	-10.0	-2.2
O=C(Cc1ccc(NC(=O)c2ccccc2Cl)cc1)NCc1cccs1	/	-26.0	/	/	/	/
COc1ccc(Br)c(C(=O)N(CCc2cccs2)Cc2ccco2)c1	/	-5.0	/	/	/	/
c1ccc(OCc2nn3c(-c4ccccn4)nnc3s2)cc1	0.5	1.1	-11.3	9463	-0.8	0.0
CCOc1ccc(Nc2c(CCC(C)C)c(C)c(C#N)c3nc4ccccc4n23)cc1	/	-9.0	/	/	/	/
COc1cccc(S(=O)(=O)NCCc2ccc(OC)c(OC)c2)c1	/	-10.0	/	/	/	/
COc1ccccc1OCC(=O)NCC1CCN(c2ccccn2)CC1	/	-16.0	/	/	/	/
Cc1ccc(S(=O)(=O)CCC(=O)Nc2cc(C)no2)cc1	/	-12.0	/	/	/	/
O=c1ccnc(SCc2ccc(O)c3ncccc23)[nH]1	/	106.0*	/	/	/	/
O=C(CSc1nnc(Cc2cccs2)n1Cc1ccco1)Nc1cc(Cl)cc(Cl)c1	12.0	6.1	-5.0	5800	-4.0	-0.1
CCOC(=O)CSc1nnc2n(C3CCCCC3)c(=O)c3c4c(sc3n12)CCCC4	-5.1	-4.0	-2.0	23468*	-2.1	-0.4
CCOc1ccc(-n2ccn3c(=O)n(CC(=O)Nc4ccc(Br)cc4)nc3c2=O)cc1	/	-13.0	/	/	/	/
Cc1ccc(-c2ccc(CCC(=O)O)n2-c2ccc(O)cc2)cc1	-22.2	3.3	-1.2	10421	-0.7	2.0
SMILES	MazF activator	PriA SSB inh	Anthrax LF inh2	Autofluor counter	BoNT F protease	BoNT A protease
CC(C)NC(=S)NNC(=O)C12CC3CC(CC(C3)C1)C2	-17.1	-4.8	-2.6	24739*	-1.7	?
CCc1cccc(C)c1NC(=O)c1cccc(N2C(=O)[C@@H](C)CS2(=O)=O)c1	/	-7.0	/	/	/	/
S=C(NN=Cc1ccccn1)N(Cc1ccccn1)Cc1ccccn1	7.0	95.6*	21.0	3814	16.7	12.2
O=C(Nc1ccccc1C(F)(F)F)N1CCN(c2ccc3nnc(-c4ccc(F)cc4)n3n2)CC1	-8.2	3.6	-0.9	10256	-8.6	0.2
CCOc1ccc(CCNC(=O)CCCN2C(=O)c3ccccc3C2=O)cc1OCC	8.4	3.0	-0.7	21585*	1.5	?
CCOc1cc(S(=O)(=O)n2cc(-c3ccc(F)cc3)c(N)n2)cc(OCC)c1OCC	1.3	0.5	-2.1	2809	-8.8	0.7
O=C(CCC(=O)NC1CCCCCCC1)Nc1nnc(C(F)(F)F)s1	0.9	-7.5	-1.2	8566	-6.5	-1.2
CSCCC1NC2(C(=O)Nc3c(C)cc(Cl)cc32)[C@@H]2C(=O)N(C3CCCC3)C(=O)[C@H]12 (some centres not stated)	5.2	19.5	-6.0	23955*	-4.6	?
Cc1ccc(CNC(=O)C(OC(=O)c2ccco2)C(C)C)cc1 (configuration not stated)	-1.8	-1.1	-3.6	11765	-12.3	-0.7
O=C(NCCCn1ccnc1)Nc1cc(Cl)cc(Cl)c1	/	56.5*	/	/	/	/
CCC(C)NC(=O)c1ccc(CSCc2ccc(Cl)cc2)o1 (configuration not stated)	1.3	-14.9	24.8	3616	-8.5	0.1
CCOC(=O)Nc1ccc(S(=O)(=O)Nc2nc(C)cc(C)n2)cc1	-8.0	0.8	0.5	24252*	-6.0	-4.0
CCOC(=O)C1=C(C)NC2=C(C(=O)C(C(=O)OC)C(C)C2)C1c1ccc(OC)c(O)c1 (configuration not stated)	1.3	-10.5	-3.3	23122*	0.1	?
O=c1[nH]c(=S)[nH]c2nc(-c3cccs3)cc(C(F)(F)F)c12	-8.2	-10.4	-4.8	3779	10.0	0.2
O=C1NCCN1C(=O)c1ccco1	9.7	-28.6	-0.2	22557*	-2.5	-1.6
C/C(C=NNC(=O)c1ccncc1)=C\c1ccco1	/	-7.4	/	/	/	/
CCOC(=O)N1CCN(C(=O)c2ccccc2NC(=O)c2ccc(OC)cc2)CC1	-0.4	-6.8	-4.1	23728*	-4.5	-1.8
CC(C)(C)NC(=O)C12CCC(C)(c3nc4ccccc4nc31)C2(C)C (configuration not stated)	-6.2	-12.3	-1.3	22617*	3.3	3.4
CCN(C(=O)c1ccnc(C(C)(C)C)c1)c1ccccc1	4.9	-3.5	-3.2	21211*	6.0	5.5
CCc1ccccc1NC1Nc2cc(C)nn2S1 (configuration not stated)	11.8	-8.1	-1.6	3877	-4.7	-0.7
CSc1cccc(NC(=O)CSc2nnc(C)s2)c1	-2.4	-5.8	-2.1	16404*	-2.7	0.0
O=C(Cc1ccccc1)Nc1nc(=O)c2ccccc2s1	-4.8	2.4	1.7	2315	-0.4	0.3
CCCNS(=O)(=O)c1ccc(NC(=O)c2cccnc2)cc1	4.5	-21.4	-0.3	20443*	1.2	0.5
COc1ccc(CCNC(=O)NCCc2ccc3c(c2)CCCN3C)cc1	/	50.0*	/	/	/	/
CCOc1cc(C(c2c(C)[nH][nH]c2=O)c2c(C)[nH][nH]c2=O)ccc1OC(=O)c1cccc([N+](=O)[O-])c1	1.8	20.0	0.1	19908*	-3.7	2.7
CCOc1ccc(OCC)c(S(=O)(=O)N2CCN(C34CC5CC(CC(C5)C3)C4)CC2)c1	/	5.0	/	/	/	/
Cc1cc2cc(CN3C(=O)c4ccccc4C3=O)ccc2n1C	4.2	-4.0	12.9	2185	-56.7	88.3*
